Data as given in PubChem BioAssay (NCATS).
Active and inactive are the calls of the source. No rule for the calls is given here.

Each compound was assayed on HIV-1 nucleocapsid protein NCp7 (binding to TG oligonucleotide) (assay: HIV Nucleocapsid (AID 346;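 also: potency is for inhibitors that block NC binding and lower polarization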)). Conditions: HIV-1 NC / fluorescein-TGTGTGTG probe, fluorescence polarization.
Procedure: NCGC Assay Overview: HIV-1 nucleocapsid protein (HIV-1 NC) is a small (6.5 kDa) basic zinc-finger protein which participates in packaging of viral genomic RNA. The spacing and metal-chelating residues (3 Cys, 1 His) of the Cys-X2-Cys-X4-His-X4-Cys Zn fingers are conserved among all known retroviruses (J. Med. Chem. 1998, 41, 1371-1381). HIV-1 NC was assayed for its binding to the consensus sequence single-stranded 5'-TGTGTGTG. […] High salt was included to increase the stringency of binding and inhibitor screen. Reducing agents and zinc were present to stabilize the nucleocapsid zinc-finger protein.
NCGC Assay Protocol Summary: Buffer. Hepes pH 7.5, 250mM NaCl, 1uM ZnCl2. 0.004% polyethylene glycol 20000. TCEP (100 uM) and 2-Mercaptoethanol (5 mM), added fresh the day of the experiment. Reagents/Controls. 10 nM TG4xF only in columns 3 and 4 as negative control. 10 nM TG4xF/100 nM HIV-1 NC in columns 1, 2, 5-48. Titration of control compound NSC-13778 (from 20 mM, then 1:2) pin-transferred to column 2. Assay Steps. Two uL of reagents were dispensed to 1536-well Kalypsys black plates. The plates were centrifuged for 1 min at 1000 rpm. Compounds and controls (20 nL) were transferred via Kalypsys PinTool. The plates were incubated for 1 hr at room temperature, and then read on ViewLux (Perkin-Elmer). High-throughput CCD imager using fluorescein polarization filter set and 45 seconds exposure time.
Potency is read from the fitted curve at half-maximal effect.

SMILES	Potency
COc1ccccc1CNc1ccnc(-c2ccc(C(=O)N(C)C)cc2)n1	> 20 µM (inactive)
COCCn1c(=O)c(CCc2ccccc2)nc2cncnc21	> 20 µM (inactive)
COc1cccc(Cn2c(=O)c(-c3cn(C)c4ccccc34)nc3cnc(N4CCNCC4)nc32)c1	> 20 µM (inactive)
CC(=O)N1CCC2(CCCN(c3ccncc3)C2)CC1	> 20 µM (inactive)
COc1ccc(CNc2ncncc2-c2ccc3c(c2)OCO3)c(OC)c1	> 20 µM (inactive)
CN(Cc1ccco1)c1ncnc2ccc(-c3ccccc3C#N)cc12	> 20 µM (inactive)
CN(Cc1ccco1)c1ncncc1-c1ccccc1C(F)(F)F	> 20 µM (inactive)
CS(=O)(=O)Nc1cccc(-c2cc(NCc3cccs3)ncn2)c1	> 20 µM (inactive)
COc1ncc2nc(-c3cccs3)c(=O)n(C)c2n1	> 20 µM (inactive)
COc1ccc(CNc2ncncc2-c2ccccc2Cl)c(OC)c1	> 20 µM (inactive)
CCNc1ncc2nc(-c3cn(C)c4ccccc34)c(=O)n(CCC#N)c2n1	> 20 µM (inactive)
COCCn1c(=O)cnc2cnc(N3CCN(C)CC3)nc21	> 20 µM (inactive)
O=C(c1cnccn1)N1CCC2(CC1)CN(C(c1ccccc1)c1ccccc1)C2	> 20 µM (inactive)
COc1ccc2[nH]cc(CCNc3ncncc3-c3cccnc3)c2c1	> 20 µM (inactive)
CCNc1ncc2nc(-c3cn(C)c4ccccc34)c(=O)n(Cc3ccc(F)cc3)c2n1	> 20 µM (inactive)
CN(Cc1ccco1)c1ccnc(-c2cccc(NS(C)(=O)=O)c2)n1	> 20 µM (inactive)
COCC(=O)N1CCC2(CC1)CN(C(=O)Nc1cccc(C#N)c1)C2	> 20 µM (inactive)
Cc1cccc(CNc2cc(-c3c(C)noc3C)ncn2)c1	> 20 µM (inactive)
COCCn1c(=O)c(CCc2ccccc2)nc2cnc(Oc3cccc(Cl)c3)nc21	> 20 µM (inactive)
COCCn1c(=O)c(-c2cccs2)nc2cnc(N3CCOCC3)nc21	> 20 µM (inactive)

SMILES	Potency
CS(=O)(=O)N1CCC2(CC1)CN(Cc1ccccc1)C2	> 20 µM (inactive)
O=C(Oc1ccccc1)N1CCC2(CC1)CCN(c1ccncc1)CC2	> 20 µM (inactive)
c1ccc(CNc2ccnc(-c3ccoc3)n2)cc1	> 20 µM (inactive)
Cc1cnc(CNc2nc(-c3c(C)noc3C)nc3ccccc23)cn1	> 20 µM (inactive)
O=C(c1cc(C(F)(F)F)cc(C(F)(F)F)c1)N1CCC[C@@]2(CCN(c3ccccn3)C2)C1	> 20 µM (inactive)
c1ccc(Nc2ncncc2-c2ccc3c(c2)OCO3)cc1	> 20 µM (inactive)
FC(F)(F)c1ccccc1-c1nccc(N2CCNCC2)n1	> 20 µM (inactive)
O=C(c1ccncc1)N1CCC2(CCN(Cc3ccncc3)CC2)CC1	> 20 µM (inactive)
O=C(c1ccncc1)N1CCC2(CC1)CCN(c1ccc(-c3ccccc3)cc1)CC2	> 20 µM (inactive)
CN(C)Cc1ccccc1-c1cncnc1NCc1cccs1	> 20 µM (inactive)
COc1ncc2nc(-c3ccc(F)cc3)c(=O)n(Cc3ccc(F)cc3)c2n1	> 20 µM (inactive)
Cc1ccccc1-c1nc(-n2ccnc2)c2ccccc2n1	> 20 µM (inactive)
COc1ccc(CNc2nc(-c3cccc(C#N)c3)nc3ccccc23)c(OC)c1	> 20 µM (inactive)
CC(C)CN1CCCC2(CCN(S(=O)(=O)c3ccccc3)CC2)C1	> 20 µM (inactive)
N#Cc1ccc(CN2CCCC3(CCN(C(=O)c4csnn4)CC3)C2)cc1	> 20 µM (inactive)
COCC(=O)N1CCC2(CC1)CN(C(c1ccccc1)c1ccccc1)C2	> 20 µM (inactive)
CN(C)Cc1ccccc1-c1cc(Nc2ccccc2)ncn1	> 20 µM (inactive)
CN(C)Cc1ccccc1-c1cc(N(C)C)ncn1	> 20 µM (inactive)
COc1cccc(Cn2c(=O)cnc3cnc(Oc4ccccc4)nc32)c1	> 4 µM (inactive)
CS(=O)(=O)Nc1cccc(-c2ccc3ncnc(NCc4cccs4)c3c2)c1	> 20 µM (inactive)
